Reference: PubChem BioAssay AID457 (Sanford-Burnham Center for Chemical Genomics, 2006)
About 20 (0.2%) of roughly 10,000 compounds were called active. The rule behind the calls is not given here. Not all results are given here.

Assay: boosters of cytokine-driven VCAM-1 levels – imaging, high-content imaging, pooled HUVEC, TNFa stimulus (AID 457);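 for augmentation: cells exposed to compound for 24 hours before fixing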
Details: TNFa-induced VCAM-1 immunofluorescence imaging;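 compounds tested at 5 µM in the well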

| SMILES | augmentation |
| --- | --- |
| O=C(COC(=O)C1=COCCO1)Nc1ccccc1Oc1ccccc1 | inactive |
| O=C(CN1C(=O)CSC1=O)Nc1ccc(N2CCOCC2)cc1 | inactive |
| CCN(CC)CCN1C(=O)C(=O)/C(=C(/O)c2c(C)[nH]c(C(=O)OC)c2C)C1c1ccco1 (centres undefined) | inactive |
| CCNC(=O)N(C)c1nncnc1C(=O)NC | inactive |
| Cc1noc(C)c1S(=O)(=O)N1CCC(C(=O)N2CCN(Cc3ccc4c(c3)OCO4)CC2)CC1 | inactive |
| O=C(CSc1nnc(-c2ccncc2)n1-c1ccc(F)cc1)NC(=O)NCc1ccco1 | inactive |
| COc1ccc(S(=O)(=O)NC(CC(=O)NCc2ccco2)c2ccco2)cc1 (centres undefined) | inactive |
| COc1ccc2nc(NC(=O)C3CCCN(S(=O)(=O)c4cccc5nsnc45)C3)sc2c1 (centres undefined) | inactive |
| COC(=O)C(CCCCNC(=O)OCc1ccccc1)NC(=O)CN (centres undefined) | inactive |
| CCCCC(CC)Cn1c2nc3ccccc3nc2c2c(=N)oc(C)nc21 (centres undefined) | inactive |
| O=C(CCCN1C(=O)c2ccccc2C1=O)NCc1cccnc1 | inactive |
| CCN(CC)S(=O)(=O)c1cccc(-c2nnc(SCC(N)=O)n2CCc2ccccc2)c1 | inactive |
| CCc1c(C(=O)Nc2cc(C)ccc2OC)[nH]c(C)c1C(C)=O | inactive |
| COC(=O)c1ccc(-c2nn(C)c(=O)c3ccccc23)cc1 | inactive |
| Cc1cc2ncn(S(=O)(=O)c3ccc(S(=O)(=O)N4CCOCC4)cc3)c2cc1C | inactive |
| Cc1ccccc1NC(=O)CN1CCC(NC(=O)Nc2ccccc2)CC1 | inactive |
| O=C(Nc1ccc(O)cc1)C1CCCN1S(=O)(=O)c1ccc(F)cc1 (centres undefined) | inactive |
| O=c1c2ccccc2cnn1-c1nc2ccccc2s1 | inactive |
| CCc1nnc(NC(=O)CSc2nc3ccccc3s2)s1 | inactive |
| Cc1cccc(C(=O)N(C)c2nnc(-c3ccncc3)s2)c1 | inactive |
| CCOC(=O)CC1(CC(=O)OCC)NC(=O)c2c(C)sc(C(=O)OCC)c2N1 | inactive |
| CCSc1nc(-c2ccc(OC)cc2)ccc1C#N | inactive |

| SMILES | augmentation |
| --- | --- |
| COC(=O)c1ccccc1NC(=O)c1cc(-c2ccc(OC)c(OC)c2)on1 | inactive |
| Cc1cccc(N(CC(=O)Nc2ccc(CC#N)cc2)S(C)(=O)=O)c1 | inactive |
| COc1ccc(CN(C(=O)c2oc3ccccc3c2C)C2CCS(=O)(=O)C2)cc1 (centres undefined) | inactive |
| Cn1c(=O)c2ncn(CC(=O)NCCOc3ccc(C(C)(C)C)cc3)c2n(C)c1=O | inactive |
| CSc1nc2ccc(S(=O)(=O)N3CCOCC3)cc2s1 | inactive |
| Cn1c(Cc2cccs2)nnc1SCC(=O)N1CCc2ccccc21 | inactive |
| O=S(=O)(c1cccc(S(=O)(=O)N2CCC(N3CCCCC3)CC2)c1)N1CCOCC1 | inactive |
| Cc1ccccc1CS(=O)(=O)Cc1ccc(C(=O)NCCCN2CCOCC2)o1 | inactive |
| COc1cccc(-c2noc(CCC(=O)NC3CCCCC3)n2)c1 | inactive |
| CCOC(=O)CSC1=Nc2ccccc2C2=NC(CC(=O)NCc3ccc(OC)cc3)C(=O)N12 (centres undefined) | inactive |
| Cc1cc(NC(=O)C23CCC(C)(c4nc5cc(Cl)c(Cl)cc5nc42)C3(C)C)no1 (centres undefined) | inactive |
| Cc1ccc(/C(O)=C2\C(=O)C(=O)N(CCCN(C)C)C2c2ccccn2)cc1 (centres undefined) | inactive |
| O=C(OCc1ccc2c(c1)OCO2)c1ccc(S(=O)(=O)N2CCCCC2)cc1 | inactive |
| CCN(CC)S(=O)(=O)c1ccc(S(=O)(=O)N(Cc2ccccn2)Cc2ccco2)cc1 | inactive |
| O=C(COc1ccc(S(=O)(=O)NC2CCCCC2)cc1)NCc1ccccn1 | inactive |
| CCCCOc1ccc(N(CC(=O)NC2CCCC2)C(=O)CCC(=O)Nc2ccccn2)cc1 | inactive |
| CS(=O)(=O)Nc1ccc(C(=O)NCc2ccco2)cc1 | inactive |
| CCN(Cc1nc2cc(OC)c(OC)cc2c(=O)[nH]1)C(=O)c1ccc(S(=O)(=O)N(C)C)cc1 | inactive |
| O=C(CP(=O)(c1ccccc1)c1ccccc1)N1CCCCC1 | inactive |
| Cc1cnc(C(=O)Nc2ccc(N3CCN(C(=O)OC(C)(C)C)CC3)cc2)cn1 | 14.8% (inactive) |
| COc1cccc(N2CCN(CC(=O)Nc3nnc(-c4ccccc4)s3)CC2)c1 | inactive |
| Oc1ccc(N2CCN(C(c3ccncc3)c3nnnn3C3CCCC3)CC2)cc1 (centres undefined) | inactive |

| SMILES | augmentation |
| --- | --- |
| C1CCC2=NCCCN2CC1 | inactive |
| CCOc1ccc(N(CC(=O)Nc2ccc(F)c(F)c2)S(=O)(=O)c2c(C)noc2C)cc1 | inactive |
| COc1cc(Cl)c(C)cc1NC(=O)COC(=O)c1cnc(C)cn1 | inactive |
| O=C(CC1CCCCC1)NCc1ccccn1 | inactive |
| COc1ccccc1CNS(=O)(=O)c1ccc(NC(C)=O)cc1 | inactive |
| COc1ccc(S(=O)(=O)NC2CCCCC2)c(C)c1C | inactive |
| Cc1nc2ccc(S(=O)(=O)NCC(=O)N3CCc4ccccc4C3)cc2s1 | inactive |
| CCOc1ccccc1Nc1nc2ccccc2[nH]1 | inactive |
| Cc1ccc2nc(-c3ccc4c(c3)OCCO4)cc(C(=O)O)c2c1 | inactive |
| COc1ccc(C(=O)NCCc2nnc(SCc3nc4ccccc4c(=O)[nH]3)n2C)cc1 | inactive |
| Cc1cc(NC(=O)c2cc3ccccc3o2)cc(C)c1OCC(=O)N1CCOCC1 | inactive |
| Cc1c(C(=O)OCC(C)C)[nH]c2c1C(=O)CC(c1ccco1)C2 (centres undefined) | inactive |
| CC(NC(=O)c1ccc(F)cc1)C(c1cccs1)N1CCN(C)CC1 (centres undefined) | inactive |
| C=CCN1C(=O)C2(C(C#N)=C(N)Oc3n[nH]c(CCC)c32)c2ccccc21 (centres undefined) | inactive |
| CCOC(=O)c1c(NC(=O)OC)sc(C(=O)N(C)C)c1C | inactive |
| COc1ccc(N(C)C(=O)CCS(=O)(=O)c2cccc3nonc23)cc1 | inactive |
| COc1ccc(CCNC(=O)CCN2C(=O)C3CC=CCC3C2=O)cc1OC (centres undefined) | inactive |
| O=C(Nc1ccccc1)c1cnc2n(c1=O)CCS2 | inactive |
| C=CCn1cnc2c(NCc3ccccc3)ncnc21 | inactive |
| Cc1cc(C)n(S(=O)(=O)c2cc(C(=O)O)c(Cl)cc2Cl)n1 | inactive |
| CCOC(=O)C1=C(CN2CCOCC2)NC(=O)NC1c1cc(C)ccc1C (centres undefined) | inactive |
| O=C(O)CC(NC(=O)c1ccccc1NC(=O)c1ccccc1)C(=O)O (centres undefined) | inactive |

| SMILES | augmentation |
| --- | --- |
| COc1ccc2cc(CN(CCO)C(=O)c3ccc(Br)cc3)c(=O)[nH]c2c1 | inactive |
| COc1cc(OC)cc(-c2nnc(SCC(=O)Nc3cc(C)on3)o2)c1 | inactive |
| Cc1ccc(C(=O)OCC(=O)Nc2ccc3c(c2)OCO3)o1 | inactive |
| Cc1cc2ccccc2c(=O)n1CC(=O)N(C)c1ccc(F)cc1 | inactive |
| CC(Oc1ccccc1)C(=O)Nc1ccc(S(=O)(=O)NCC2CCCO2)cc1 (centres undefined) | inactive |
| Cn1c(NC(=O)c2cccc(Cn3cc(Cl)cn3)c2)nc2ccccc21 | inactive |
| Cc1cc2c(s1)c1cnn(CC(=O)NCCc3ccccc3)c(=O)c1n2C | inactive |
| COc1ccc2c(c1)CCc1c(C(=O)N3CC4(C)CC3CC(C)(C)C4)noc1-2 (centres undefined) | inactive |
| O=C(Cn1ccc2ccccc2c1=O)NCCC(=O)N1CCN(C(=O)c2ccco2)CC1 | inactive |
| CCN(CC)C1CCCCC1NS(=O)(=O)c1ccc(Cl)cc1 (centres undefined) | inactive |
| Cn1c(=O)cc(OCC(=O)N2CCN(c3cccc(C(F)(F)F)c3)CC2)c2ccccc21 | inactive |
| COCCNC(=O)CN1CCN(C(c2ccccc2)c2ccccc2)CC1 | inactive |
| Cc1ccc(CN2CCN(C(=O)C3CCC3)CC2)cc1 | inactive |
| Cc1cc(NC(=O)CCOc2ccccc2)no1 | inactive |
| COc1ccc(N2C(=O)C3CCCN3C2c2ccc(F)cc2)cc1Cl (centres undefined) | inactive |
| O=c1c2cnn(-c3ccccc3)c2ncn1/N=C/c1ccncc1 | inactive |
| COC(=O)c1[nH]c2ccc(C)cc2c1NC(=O)CN1CCN(C(=O)c2ccccc2)CC1 | inactive |
| CC1Cc2cc(/C(O)=C3/C(=O)C(=O)N(CCN4CCOCC4)C3c3cccc(O)c3)ccc2O1 (centres undefined) | inactive |
| Clc1ccc(-c2nnc3sc(-c4ccc(Br)o4)nn23)cc1 | inactive |
| CCCCN(CCCNC(=O)C1CCN(S(=O)(=O)CC)CC1)c1ccccc1 | inactive |
| CS(=O)(=O)N(CC(=O)N1CCN(c2cccc(Cl)c2)CC1)C1CCCCC1 | inactive |
| CC1CCN(CCCNC(=O)c2coc3nc4ccccc4nc23)CC1 | inactive |

| SMILES | augmentation |
| --- | --- |
| COc1ccc(-c2nnc(SCC#N)o2)cc1 | inactive |
| O=C(CSc1nnnn1-c1ccc2c(c1)OCO2)NCc1cccs1 | inactive |
| CCOC(=O)N1CCN(C(=O)c2csc3c2CCCCC3)CC1 | inactive |
| Cc1cccc(-n2ncc3c(NCc4ccccn4)ncnc32)c1 | inactive |
| CCCN(CCC)C(=O)c1c(C)[nH]c(C(=O)OCC)c1C | inactive |
| CCOC(=O)c1ccc2nc(C)c3c(c2c1)OC(C)C3 (centres undefined) | inactive |
| Cc1c(NC(=O)C2CCCNC2=O)c(=O)n(-c2ccccc2)n1C (centres undefined) | inactive |
| O=C1CC(c2ccccc2)Cc2nc(N3CCc4ccccc43)ncc21 (centres undefined) | inactive |
| CC(=O)N1CCN(c2ccc(S(=O)(=O)N3CCCCC3)cn2)CC1 | inactive |
| COc1cc(OC)cc(-c2nc3cc(C)ccc3o2)c1 | inactive |
| CC1CN(C(=O)CSc2nnc(-c3ccc(Cl)cc3)n2C)CC(C)O1 (centres undefined) | inactive |
| CCCOc1ccccc1NC(=O)c1ccc(N)cc1 | inactive |
| C=CCSc1ncccc1C(=O)O | inactive |
| CCN(CCNC(=O)C1CCN(S(=O)(=O)CC)CC1)c1ccccc1 | inactive |
| Cc1oc2cc3c(C(=O)OCCN(C)C)c(C)oc3cc2c1C(=O)OCCN(C)C | inactive |
| Cc1nc(CNS(=O)(=O)c2cccc(F)c2)cs1 | inactive |
| CCN(CC)c1ccc2c(c1)CCCN2 | inactive |
| Cc1onc(-c2ccccc2)c1C(=O)N1CCCSC1=Nc1ccccc1 | inactive |
| COCCN1CCN(c2c(C)c(C)nc3cc(-c4cccc(OC)c4)nn23)CC1 | inactive |
| C=CCN1C(=O)C2(/C(=C(\O)c3ccc4c(c3)OCCO4)C(=O)C(=O)N2CCCOC)c2ccccc21 (centres undefined) | inactive |
| C=CCOc1nc(N2CCCC2)nc(N2CCCC2)n1 | inactive |
